Sampled rows, rich in hits. Any-hit rate of the full collection: about 7.9%.
Marburg entry inh: qHTS for inhibitors of binding or entry into cells for Marburg Virus | Marburg virus pseudotyped entry inhibition, cell reporter | Potency, µM (titrated, usually from 37.8 µM), for the others: top-dose activity change, negative = inhibition, usual class: inhibitors | 300,000 compounds, 1.8% hits; calls by dose curve; tested in HEK293 cells; note: potency is the fitted concentration of half-maximal effect
HCV inhibitor: qHTS Assay for Inhibitors of Hepatitis C Virus (HCV) | Potency, µM (top dose mostly 41.8 µM), for inactives: at the top dose activity change, negative = inhibition, actives largely listed as inhibitors | 340,000 compounds, 3.4% hits | Huh7.5.1 HCVcc-Cre infection, luciferase reporter, 44 h; active = well fitted inhibition curve with a large enough effect; inconclusive = small, poorly fitted or top-dose-only effect, or another doubt; inactive = no such curve, though single readings can be large or run the other way; note: potency is the fitted concentration of half-maximal effect
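Infectious HCVcc-Cre (~0.5 moi) was added to cells just after compound, with cells seeded 4 h earlier at 1,000 per well. Luciferase activity after 44 h culture reported infection; substrate was incubated 15 min at room temperature before reading.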
HCMV antiviral: qHTS Assay for inhibitors of the human cytomegalovirus (HCMV); activity change, negative = inhibition, % at 57.5 µM; HFF cells, HCMV-luciferase reporter, 72 h; stronger effect = lower value; 410,000 compounds, 4.5% hits; in the data active = activity change below about -60%; inconclusive = no clear call, values can overlap the other calls; inactive = above about -39%
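Human foreskin fibroblasts infected with luciferase-reporter HCMV at MOI 1 PFU/cell, compounds at two doses. Luciferase measured 72 h post infection; normalized to buffer-only basal and Salinomycin (10uM) controls.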
FMDV antiviral: High Throughput Screening for Foot and Mouth Disease Virus Antivirals; Potency, µM (titrated, usually from 57.9 µM), without a hit: top-dose activity change, negative = inhibition, hits mostly inhibitors; 410,000 compounds, 1.2% hits; FMDV antiviral cell-based qHTS; AID 1159524, 2015; calls by dose curve; tested in HEK293T cells; note: read-out not given here; potency is the fitted concentration of half-maximal effect; nearly all actives have a fitted effect of over 45% in size
LASV entry inh: qHTS for Inhibitors of binding or entry into cells for Lassa Virus. Lassa virus pseudotype entry inhibition, cell reporter. AID 540256, 2011. Potency, µM (doses to about 37.9 µM), inactives show at the top dose activity change, negative = inhibition, hits mostly inhibitors. 300,000 compounds, 1.2% hits; calls by dose curve; tested in HEK293 cells; note: potency is the fitted concentration of half-maximal effect; nearly all actives have a fitted effect of over 50% in size
Active calls of the source: *; ? = inconclusive; . = no result shown; + = active, no number; ! = a repeat was not active; [ ] = another dose, or the depositor's remark. % is set by controls: 0 for no effect and ±100 for the full control effect.

SMILES | Marburg entry inh | HCV inhibitor | HCMV antiviral | FMDV antiviral | LASV entry inh
O=C(c1cnc2ccccn2c1=O)N1CCCc2ccccc21 | 17% | -3% | -64* | 0% | -2%
CCCN(CCC)C(=O)CCSCCC(=O)N(CCC)CCC | -13% | 3% | -102* | -7% | -1%
C[C@H]1CN([C@@H](C)CO)C(=O)c2cc(NC(=O)C3CCCCC3)ccc2O[C@H]1CN(C)C(=O)Nc1ccc2c(c1)OCO2 | . | 1µM* | 21 | -15% | .
O=C(O)C[C@H](C(=O)OCCOc1ccccc1)N1CCOCC1 | 0% | . | . | . | .
CCC(C)NC(=O)c1ccccc1-c1ccccc1C(=O)NC(C)CC (stereo unspecified) | 17%[46.1 µM] | 26% | 27 | -8% | ?
C=CCn1c(SCC(=O)Nc2cc(NC(C)=O)ccc2OC)nnc1-c1ccccn1 | -2% | -2% | 37 | -15% | ?
COc1ccc(NC(=O)CSc2nc(C)c3c(c2C#N)CCCC3)cc1 | -14% | -29% | ? | -17% | -13%
Cc1ccccc1-n1cc[nH]c1=S | -1%[46.1 µM] | -9% | 9 | -8% | -6%
CC(C)NC(=O)NC(=O)COC(=O)/C=C/c1ccccc1[N+](=O)[O-] | 23%[46.1 µM] | ? | 102 | -1% | -10%
O=C1NC(=O)/C(=C/c2ccc(-c3cccc([N+](=O)[O-])c3)o2)S1 | 17% | 16% | -33 | -13% | ?
CCc1nnc(SCC(=O)N(C)c2ccccc2)c2cc3sccc3n12 | . | . | -67* | ? | -6%[46.1 µM]
Cc1cccc(NC(=O)c2cc(-c3cc(C)cc(C)c3O)n[nH]2)c1 | . | 11µM* | ? | -10% | .
COc1ccccc1OCCn1c(C(C)Oc2ccccc2)nc2ccccc21 (stereo unspecified) | ? | . | -4 | -18% | ?
CCOc1ccc(S(=O)(=O)Nc2cccc(N(C)S(C)(=O)=O)c2)cc1 | -22%[46.1 µM] | 10µM* | -35 | -16% | ?
COc1ccc(-c2c3c(=O)n(C)c(=O)n(C)c3cn2-c2cccc(N)c2)cc1 | -2%[46.1 µM] | . | -2 | -17% | ?
CC12CCC(=O)N1C(C(=O)Nc1nc3ccc(Cl)cc3s1)CS2 (stereo unspecified) | 17%[46.1 µM] | -14% | 0 | 0% | 5%
Nc1cc(=O)nc(SCC(=O)Nc2ccc(F)cc2)n1-c1ccccc1Cl | ? | . | 24 | -16% | 0%[46.1 µM]
Cc1nn(Cc2ccc(Cl)cc2)c(C)c1NC(=O)Cn1nc([N+](=O)[O-])c(Cl)c1C | ? | 3.2µM* | 101 | -21% | 7%
Cc1cccc(S(=O)(=O)Nc2ccc(-c3cn4ccccc4n3)cc2)c1 | -2% | 9% | -3 | -4% | ?
CCOC(=O)c1sc2ncnc(N3CCN(C(=O)OCC)CC3)c2c1C | -16% | -30% | ? | 16µM* | ?
O=C(NCCCN1CCC(Cc2ccccc2)CC1)C1CC(=O)N(C2CCCCCC2)C1 (stereo unspecified) | 14µM* | 4µM* | -2 | -13% | -12%
Cc1cccc(C(=O)NC(=S)NNC(=O)c2cccs2)c1 | 1% | 1% | ? | -12% | 9%
CC(=O)N1CCCc2cc(S(=O)(=O)N3CCCC(C(=O)N4CCN(c5ccccc5)CC4)C3)ccc21 (stereo unspecified) | . | 11µM* | +! | 18µM* | -20%[46.1 µM]
Cc1ccc(S(=O)(=O)N2CCN(C)CC2c2ccccc2)cc1 (stereo unspecified) | . | 7% | -10 | -6% | .
Cc1ccc2nc(-c3ccc(F)cc3)c(Cc3ccsc3)n2c1 | . | . | 42 | . | .
SMILES | Marburg entry inh | HCV inhibitor | HCMV antiviral | FMDV antiviral | LASV entry inh
COc1ccc(OCC(=O)Nc2cc(-c3nn(C)c(=O)c4ccccc34)ccc2OC)cc1 | 4.1µM* | 8.9µM* | 16 | ? | ?
COc1ccc(NC(=O)c2cccc(N3C(=O)C4C5C=CC(C5)C4C3=O)c2)c(OC)c1 (stereo unspecified) | . | -14% | -8 | -6% | .
N#CC(=C1CCCC1)c1nc(-c2ccccc2O)cs1 | ? | ? | . | 13% | 10µM*
CCOc1ccc(CN2CCN(S(=O)(=O)c3ccc(NC(C)=O)cc3)CC2)cc1OC | 0% | -29% | 11 | . | 0%
Cc1ccc(NC(=O)N2CCN(c3ccc(Cl)c(Cl)c3)CC2)cc1 | ? | . | -62* | ? | 30%[46.1 µM]
Cn1c(=O)[nH]c(=O)c2c1nc(Br)n2C/C=N/NC(N)=S | . | . | -33 | . | .
CCCN(c1ccccc1CC)S(=O)(=O)c1ccc2c(c1)CC(C)N2C(=O)C1CC1 (stereo unspecified) | . | . | -93* | ? | ?
COc1ccc(-c2csc(NC(=O)C3CCN(c4ncnc5sc(C)c(C)c45)CC3)n2)cc1OC | 4µM* | 2.5µM* | -100* | 8.9µM* | 2µM*
COc1cc(C=C(C(C)=O)C(C)=O)ccc1O | 2% | 5% | 16 | ? | -21%
CC(=O)Nc1cc(C(=O)N2CCSCC2)cc2ncn(CCc3ccccn3)c12 | . | . | . | -11% | .
CCN(Cc1ccccc1)S(=O)(=O)c1ccc(C(=O)N(CCCN(C)C)c2nc3c(F)cccc3s2)cc1 | 8.9µM* | -20% | -2 | 3% | ?
CCc1ccc(N(CC)C(=O)c2ccc3c(=O)n4c(nc3c2)CCCCC4)cc1 | -20%[46.1 µM] | . | -21 | 40µM* | -24%[46.1 µM]
CCOC(=O)c1ccc(N2C(=O)c3n[nH]c(-c4cccs4)c3C2c2ccc(Cl)cc2Cl)cc1 (stereo unspecified) | ? | . | -107* | ? | ?
N/C(=N\OC(=O)c1csnn1)c1ccc(C(F)(F)F)cc1 | 0%[14.2 µM] | -3% | 31 | 24% | ?
c1ccc(C[C@H]2CN=C(Nc3ccccc3)N2CCCC2CCCCC2)cc1 | . | 4µM* | -61* | -18% | .
O=S(=O)(c1ccc(S(=O)(=O)N(Cc2ccc(F)cc2)C2CCCC2)cc1)N1CCCC1 | 10µM* | 17% | -38 | -30% | -17%
Cc1ccc(N2C(=O)N3[C@H](c4ccc(Br)cc4)[C@@H]4C(=O)N(C(C)(C)C)C(=O)[C@@H]4[C@]3(C)C2=O)cc1 | . | ? | -85* | -20% | .
CCOC(=O)c1cc(CC)sc1NC(=O)c1cc(OCC)c(OCC)c(OCC)c1 | -14% | 2.8µM* | -1 | 21% | -29%
O=C(/C=C/c1ccc(Cl)cc1)N1CCC(c2nc3ccccc3o2)CC1 | ? | . | -28 | 7% | -1%[46.1 µM]
Cc1ccccc1-n1c(/C=C/c2c(C)n(C)c3ccccc23)nc2ccccc2c1=O | . | . | -19 | -27% | -5%[46.1 µM]
COc1cc(CNc2ccc3[nH]c(=O)[nH]c3c2)ccc1OCc1ccccc1C | -22% | -38% | -70* | ? | -11%
CCn1ccc2c(OCC(=O)Nc3ccccc3C(F)(F)F)cccc2c1=O | . | . | -27 | 32µM* | ?
CC(=O)c1ccc(NC(=O)c2ccc3c(=O)n4c(nc3c2)CCCCC4)cc1 | . | ? | -31 | ? | .
O=C(NCc1cccs1)c1ccc(CS(=O)(=O)c2ccc(Cl)cc2)o1 | -14% | 15% | -7 | -8% | 12µM*
O=C(CCSCc1ccc(Cl)cc1)NC1CCCC1 | 11% | 8% | -102* | -12% | ?
CCC(=O)N1CC2(C1)CN(C(=O)c1ccccn1)[C@H](CO)c1c2c2ccc(OC)cc2n1C | . | . | 21 | . | .
Cn1nnnc1SCCNCc1ccc(OCc2ccccc2)cc1 | ? | . | -1 | -5% | -5%[46.1 µM]
CC1(C)C(=O)OC(c2cc(Br)ccc2O)C(C)(C)C1=O (stereo unspecified) | -5% | 13% | ? | 35µM* | -2%

Bioassay records: PubChem, National Center for Advancing Translational Sciences (NCATS)
